An excerpt weighted towards active compounds, which were near 32% of everything screened.
CYP2C19 activ – activators of human cytochrome P450 2C19. P33261. recombinant CYP2C19, luciferin-H EGE luminescence; hits give high values; 0 = fully inhibited enzyme, 1 = untreated enzyme. activation factor at 5 µM. 96,000 tested, under 10 active;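 active = activation factor of at least 2 at 5 µM in the primary screen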;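 also: 0 = wells with 2.5 mM tranylcypromine and 1 = vehicle-only wells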
Target sequence (P33261 whole entry, looked up): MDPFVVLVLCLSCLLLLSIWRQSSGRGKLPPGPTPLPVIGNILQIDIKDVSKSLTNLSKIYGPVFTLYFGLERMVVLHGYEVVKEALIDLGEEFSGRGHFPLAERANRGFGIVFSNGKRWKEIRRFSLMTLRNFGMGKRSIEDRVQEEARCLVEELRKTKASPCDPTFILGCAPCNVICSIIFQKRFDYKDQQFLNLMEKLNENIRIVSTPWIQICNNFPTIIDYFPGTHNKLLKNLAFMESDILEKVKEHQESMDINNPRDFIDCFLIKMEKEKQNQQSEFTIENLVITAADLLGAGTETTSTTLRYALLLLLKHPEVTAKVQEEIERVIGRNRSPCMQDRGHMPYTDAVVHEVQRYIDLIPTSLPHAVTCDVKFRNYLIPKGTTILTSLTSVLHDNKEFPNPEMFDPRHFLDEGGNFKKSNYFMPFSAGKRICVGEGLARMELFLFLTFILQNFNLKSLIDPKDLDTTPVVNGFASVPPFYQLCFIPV
CYP2C9 activ – increases human cytochrome P450 2C9 activity. recombinant CYP2C9, luciferin-H conversion, luminescence; hits give high values; factor 1 = untreated enzyme, 0 = blocked. P11712. activation factor at 5 µM. 1.4% of 96,000 active;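 active = activation factor of 2 or more for CYP2C9 at a 5 µM dose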;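 also: 0 = sulfaphenazole-blocked wells and 1 = vehicle-only wells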
PostGolgi yeast – growth inhibition of a yeast mutant, post-Golgi transport screen | AID 739 | 0.9% of 98,000 active | post-Golgi transport phenotypic cell assay | inhibition, % at 10 µM;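 also: yeast cells grown in 1536-well plates; yeast grown about 18 h at 30C before absorbance read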
CYP2C19 inh – blocks human cytochrome P450 2C19. P33261. CYP2C19 Supersomes, luciferin-H EGE luminescence, 30 min. inhibition, % at 5 µM. 21% of 96,000 active. AID 778;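 active = CYP2C19 inhibition above a set limit at 5 µM in the primary screen, cut at about 50% in these data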;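 also: plate controls were negative control wells for no effect and 2.5 mM tranylcypromine positive control for full effect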
PostGolgi ctrl – yeast control strain growth, post-Golgi counter-screen. AID 738. 5% of 98,000 active. efflux-deficient yeast background strain, growth absorbance A615, 16 h. inhibition, % at 10 µM
CYP2C9 inhib – inhibitors of human CYP2C9 | P11712 | inhibition, % at 5 µM | CYP2C9 Supersomes, luciferin-H conversion, luminescence | 20% of 96,000 active;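 active = blocking of liver enzyme CYP2C9 beyond about 50% at 5 µM, limit read from the data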
* marks the source's active call; other numbers are inactive results; . = no result shown. Rule as the data show it, unless noted: active = inhibition above about 30%; inactive = the rest.

SMILES	CYP2C19 activ	CYP2C9 activ	PostGolgi yeast	CYP2C19 inh	PostGolgi ctrl	CYP2C9 inhib
CCc1cccc2c(C=C(C#N)C#N)cn(CC(=O)N3CCCC3)c12	1.1	1	0	-8	13	-4
CN1CC(=O)N(CCOc2ccccc2)C1=O	1	1	0	3	-12	-2
CN(C)c1nc(N2CCN(c3ccc(F)cc3)CC2)c(C#N)c(=O)o1	0.2	2.2*	1	82*	8	-119
COc1nc(NC23CC4CC(CC(C4)C2)C3)nc(OC)n1	1	0.8	-1	4	34*	15
COc1ccccc1NC(=O)C1=C(C)NC(SCC(=O)c2ccc(C)cc2)=C(C#N)C1c1ccco1 (stereo not given)	0.2	0.1	2	84*	8	90*
CC(=O)NC1(c2ccccc2)CCN(Cc2nnnn2C(C)(C)C)CC1	0.3	0.7	-4	67*	-2	32
CCOc1ccc(NC(=O)CN(C)CC(=O)Nc2cc(Cl)ccc2C#N)cc1OCC	0.5	0.6	-4	45	6	39
NC(=O)c1ccccc1NC(=O)CCCN1C(=O)CCC1=O	1	0.9	2	-3	6	7
O=S(=O)(c1ccc(F)cc1)N1CCN(c2ncnc3c2cnn3-c2ccccc2)CC1	1	1	5	4	35*	3
Cn1c(=O)c2c(SCc3cccnc3)nc(C3CC3)nc2n(C)c1=O	0.1	0.4	-1	88*	4	57*
Cc1ccc2cc(CNC(C)C)c(=O)[nH]c2c1	1	1	-2	4	-3	4
C/C(N)=C(/C#N)C(=O)CSc1ccc2c(c1)OCCO2	0.1	0.8	-4	95*	2	19
Cn1c(SCCOc2ccccc2Cl)nnc1-c1ccncc1	0	0.4	4	97*	28	62*
C=CCn1c(Sc2nnc(C)s2)nc2c1c(=O)[nH]c(=O)n2C	0.9	0.8	11	9	-1	19
CCN(Cc1ccccc1)C(=O)c1ccccc1C	0.4	1	6	56*	-13	1
COc1c(N)c2ccccc2[nH]c1=O	1	1	14	4	4	2
COc1ccc(NC(=O)CC#N)cc1OC	1.1	1	-3	-6	13	-2
Clc1cccc(Cl)c1COc1ccncc1	.	.	4	.	2	.
COc1cccc(C(=O)N2CCN(S(=O)(=O)Cc3ccccc3)CC2)c1	0.6	0.7	-9	41	6	29
O=C(Cc1ccc(NS(=O)(=O)c2ccc(F)cc2)cc1)NCc1ccccc1	0.2	0.1	-7	76*	-1	94*
O=C(NCc1cccnc1)c1ccc(NC(=O)c2ccco2)cc1	1.1	0.7	8	-6	7	32
Cc1cc(/C(=N/O)C(C)(C)NO)ccc1Cl	0.6	0.9	16	35	-2	6
Cc1nnc(SCCc2ccccc2)[nH]c1=O	0.8	0.4	5	20	5	56*
Cc1c(C=O)c(C=O)c(C)n1Cc1ccccc1	0.4	0.7	1	62*	-7	26
COc1cccc(NC(=O)c2cccs2)c1	0.5	0.7	-6	54*	11	29
SMILES	CYP2C19 activ	CYP2C9 activ	PostGolgi yeast	CYP2C19 inh	PostGolgi ctrl	CYP2C9 inhib
Cc1ccc(O)c(C2=NOC(O)(C(F)(F)C(F)F)C2)c1 (stereo not given)	0.2	0.5	2	84*	2	53*
Cc1nc(N2CCN(Cc3ccccc3)CC2)nc2c1C(=O)CC(c1ccco1)C2 (stereo not given)	0.6	0.5	-6	40	-6	54*
N#Cc1cc2c(nc1SCC(=O)Nc1sc3c(c1C#N)CCC3)CCCCC2	1	0.8	3	0	-7	16
CCOCCCNC(=O)C(NC(=O)c1ccc(=O)[nH]c1)c1ccccc1 (stereo not given)	0.9	1	-2	10	6	2
Cc1ccc(C(=O)Nc2ccc(Cl)cn2)cc1	0.8	0.9	-6	18	1	5
O=C1CCc2cc(S(=O)(=O)N3CCCC3C(=O)NC3CCCCCCC3)ccc2N1 (stereo not given)	0.8	0.2	-6	20	-2	81*
COC(=O)Nc1c(C)nn(Cc2ccccc2C)c1C	0.4	1	-10	58*	-8	-3
CC(C)[C@H](NC(=O)Nc1ccccc1F)C(=O)O	1.2	1.1	-7	-18	7	-14
CC(=O)Nc1ccc(NC(=O)C(C)OC(=O)CN(C)S(=O)(=O)c2ccc(Cl)cc2)cc1 (stereo not given)	0.2	0.4	-6	75*	-2	60*
CCCc1cc(-c2n[nH]c(C)c2-c2ccc(C(=O)OCC)o2)c(O)cc1O	0	0	-19	97*	5	99*
CC(Sc1nnc(N)s1)c1ccccc1Cl (stereo not given)	0	0.5	0	96*	3	51*
COc1ccc(OC)c(S(=O)(=O)N2CCC(C(=O)NCCc3ccc(OC)c(OC)c3)CC2)c1	0.4	0.8	-33	61*	1	15
O=C(N/N=C/c1ccncc1)/C(=C/c1ccccc1)NC(=O)c1ccccc1	0.5	0.2	0	51*	0	79*
O=C(c1cnn2c(C(F)(F)F)cc(-c3ccco3)nc12)N1CCc2ccccc2C1	0.4	0.2	0	59*	12	76*
CCc1ccc(NC(=O)c2ccc(C3SCC(=O)N3CCc3ccccc3)cc2)cc1 (stereo not given)	0.5	0.3	-1	47	20	66*
O=C(C1CCCN(S(=O)(=O)c2cccs2)C1)N1CCC(N2CCCCC2)CC1 (stereo not given)	1.1	0.9	0	-11	1	8
O=C(CN1C(=O)COc2ccc(Cl)cc21)Nc1ccc2c(c1)OCCO2	0.8	0.7	-5	22	4	32
CSc1cccc(NC(=O)C(C)Sc2ccc(C)cc2)c1 (stereo not given)	0.3	0.3	3	70*	9	67*
O=C(O)Cn1nnn(-c2ccccc2)c1=S	1.1	1.1	3	-6	5	-12
CC1Cc2nc(SCC(=O)Nc3ccc(F)cc3)n(C)c(=O)c2S1 (stereo not given)	0.9	0.4	22	14	-1	64*
O=c1cc(N2CCC(Cc3ccccc3)CC2)[nH]c(=O)n1C1CCCCC1	0.8	0.8	-6	16	2	20
C/C(=N\NC(=O)c1ccc(Cl)cc1)c1cccc(NC(=O)C(C)C)c1	0.9	1.1	-1	9	2	-8

Bioassay records (PubChem)
